Results as given in PubChem BioAssay AID463173 (ICCB-Longwood Screening Facility, Harvard Medical School, 2010).
In all, about 52,000 compounds went through this assay and about 4,300 (8.3%) were called active. For the sample, actives were picked, then their nearest neighbours and some compounds at random. Unmarked numbers belong to inactive results. Rule as the data show it: active = survival mostly below about 52% (no sharp cut-off); inactive = mostly above about 56%.

Each compound was assayed on DeltatarO mutant (assay: S. aureus survival, RN4220 and DeltatarO strains – OD600, teichoic acid synthesis inhibitors, primary screen (AID 463173)). Settings: S. aureus RN4220 wild type/DeltatarO growth, OD600, 18 h, stronger effect = lower value, screened at 18.75 µg/mL (by protocol).

Structure (SMILES)	survival
CCc1cccc(C)c1NC(=O)CCn1c(=O)c2cccn2c2ccccc21	58%
CCS(=O)(=O)c1ncc(N(Cc2ccc(F)cc2)Cc2ccco2)c(C(=O)Nc2cc(C)ccc2C)n1	58%
Cc1ccc(NC(=O)CSc2nnc(-c3cc4occc4n3C)n2-c2ccccc2C)c(C)c1	88%
CC1CCN(C(=O)c2cc(-c3cccc(Cl)c3)on2)CC1	-15% (active)
Cc1cc(C)c(NC(=O)CSc2nccn2-c2cccc(Cl)c2)c(C)c1	73%
N#Cc1nc(-c2ccc(COc3ccccc3)o2)oc1N1CCCCC1	48%
CCC(=O)Nc1nnc(S(=O)(=O)N2CCCCCC2)s1	89%
COc1cccc(N2CCN(c3ncnc4onc(-c5ccc(F)cc5)c34)CC2)c1	83%
COc1cc(CNC(=O)C2CCCCN2S(=O)(=O)c2ccc(F)cc2)cc(OC)c1OC (configuration not stated)	83%
CCSc1ncc(Cl)c(C(=O)Nc2ccc(S(=O)(=O)N3CCCCC3)cc2)n1	87%
CCN(CCCNC(=O)c1cc2c(Cl)nc3ccccc3c2s1)Cc1ccccc1	94%
O=C(OCc1cc(=O)n2c3c(sc2n1)CCCC3)c1cccc(NC(=O)c2ccccc2F)c1	115%
CC1=C(C(=O)NCc2ccccc2C)C2(CCCCCC2)OC1=O	78%
CCN(CC)C(=O)N1CCN(C(=O)N(CC)CC)CC1	79%
COc1ccc2nc(NC(=O)c3cc(=O)c4cc(C)cc(C)c4o3)sc2c1	69%
O=C(CSc1nccn1Cc1ccc(F)cc1)Nc1nc2ccccc2s1	83%
CC(=O)Nc1cccc(NC(=O)C(=O)NCCc2csc3nc(-c4ccccc4F)nn23)c1	64%
Cc1ccc(C(=O)CSc2nnc(CSc3nc(C)cc(C)n3)n2C)cc1	88%
COc1ccccc1NC(=O)Cn1nc2c3cc(F)ccc3n(Cc3cccc(C)c3)cc-2c1=O	-2% (active)
COc1ccc(OCc2nc3ccccc3n2Cc2ccccc2Cl)cc1	39% (active)
CCOc1ccc(-c2noc(CSc3nnc(Cc4ccccc4)n3-c3cccc(C)c3)n2)cc1	66%
COCCN1Cc2cccc(C(=O)Nc3ccc(Cl)cc3Cl)c2C1=O	59%
CCn1c(C(=O)NCc2ccccc2)cc2sc(Cl)cc21	34% (active)

Structure (SMILES)	survival
CCOc1ccccc1NC(=O)N1CCN(S(=O)(=O)c2ccc3c(ccn3C)c2)CC1	76%
O=C(Nc1cccc(C(F)(F)F)c1)Nc1ccc2snnc2c1	11% (active)
CCN1CCN(c2cc(C)c3cc(NC(=O)c4ccc(OC)c(OC)c4)ccc3n2)CC1	44% (active)
CC(C)CSc1ccccc1NC(=O)c1sc2nc(-c3ccncc3)ccc2c1N	46% (active)
O=C(NCc1ccc(F)cc1)c1c2c(nc3ccccc13)C(=O)N(C1CCCCC1)C2	102%
Cc1nc(-c2ccc(F)cc2)sc1CCNC(=O)c1ccccc1C(F)(F)F	97%
O=[N+]([O-])c1ccc(C(c2sc3nc(-c4ccco4)nn3c2O)N2CCN(Cc3ccccc3)CC2)cc1 (configuration not stated)	79%
CCc1ccc(-c2nn(CC(=O)NC3CCCCC3)c3c2cnc2ccc(OC)cc23)cc1	98%
COc1ccc(OC)c(NC(=O)c2cc3c(n(-c4ccc(Cl)cc4)c2=O)CC(C)(C)CC3=O)c1	69%
CCc1nonc1NC(=O)c1oc2cc(C)c(C)cc2c1C	102%
COC(=O)CNc1ccc(C)c(C)c1	67%
CCN1CCN(CCCNC(=O)c2cnn(-c3ccc(C)cc3C)c2C2CCN(C(=O)OC(C)(C)C)CC2)CC1	144%
CCCCn1c(=O)c2oc3ccccc3c2n(CC(=O)Nc2cccc(Cl)c2C)c1=O	52%
COc1ccccc1NC(=O)Cn1c(=O)n(-c2cccc(Cl)c2)c(=O)c2sc3ccccc3c21	103%
CCC(C(=O)NC1CCCCC1)n1c(SCc2ccc(F)cc2)nc2ccncc21 (configuration not stated)	73%
CCOC(=O)C1CCCN(S(=O)(=O)c2ccc(OC)cc2)C1 (configuration not stated)	76%
Cc1cc2cc(CCNS(=O)(=O)c3ccc(Br)cc3)c(=O)[nH]c2cc1C	48%
COc1cc(/C=C(\C#N)c2nc3ccc(C)cc3[nH]2)ccc1OCc1ccc(C)cc1	59%
Cc1ccc(-c2cc(C(F)(F)F)n3nc(-c4ccc(Cl)cc4)cc3n2)cc1	51%
COc1cccc(OCc2nc3ccccc3n2C)c1	57%
Cc1ccc(-n2nc(CO)c(C(=O)NCCO)n2)cc1	82%
Oc1cccc(-c2nc3ncccn3c2Nc2cccc(C(F)(F)F)c2)c1	62%
COc1ccc(-c2cc(C(=O)N3CCCCC3C)no2)cc1OC (configuration not stated)	58% (active)

Structure (SMILES)	survival
CCn1c2c(c(=O)n3ncc(C(=O)Nc4ccc(OC(F)(F)F)cc4)c13)CN(Cc1ccc(OC)cc1)CC2	94%
O=C(COc1ccccc1-c1nc(-c2ccccc2)no1)Nc1ccc([N+](=O)[O-])cc1	44% (active)
COc1cccc(CNC(=O)CCn2c(=O)c3cccn3c3cccnc32)c1OC	98%
CC1CCc2c(sc3nnn(CC(=O)Nc4cccc(C(F)(F)F)c4)c(=O)c23)C1 (configuration not stated)	70%
Cc1nc2sccn2c(=O)c1S(=O)(=O)Nc1cc(Cl)ccc1O	51%
CC(=O)c1ccc(NC(=O)c2cccc(NC(=O)N3CCSc4ncccc43)c2)cc1	79%
Cc1ccc2nc(NC(=O)CSc3cc(C)[nH]c(=O)n3)sc2c1	79%
CC(C)N(C(=O)CSc1nnc(Cc2csc(Nc3ccccc3)n2)o1)C(C)C	69%
COc1ccc(OC)c(NC(=O)CN(c2ccccc2OC)S(=O)(=O)c2ccc(C)cc2)c1	54%
O=C(COc1ccc(Br)cc1Cl)Nc1ncn[nH]1	91%
CN1CC2(C)CN(C(=O)c3ccccc3Cl)CC(C)(C1)C2	88%
CCOC(=O)CSc1nc2cc3c(cc2c(=O)n1CCCCCC(=O)NCc1ccc(OC)cc1)OCO3	72%
Cc1coc2c(C)c3oc(=O)c(CCC(=O)NCCc4ccccc4F)c(C)c3cc12	57%
Cc1cn2c(=O)cc(COC(=O)COc3ccc(F)cc3)nc2s1	70%
Cc1ccc(C2c3cccn3CCN2S(=O)(=O)c2ccc([N+](=O)[O-])cc2)cc1 (configuration not stated)	99%
CSc1ncc(Cl)c(C(=O)Nc2ccc(S(=O)(=O)N3CCCC(C)C3)cc2)n1 (configuration not stated)	79%
CCCn1c(CCCNC(=O)c2ccccc2OC)nc2ccccc21	111%
COc1ccc(-c2nc3ccccc3n2Cc2ccccc2)cc1	-1% (active)
O=C(Nc1ccc(OC(F)(F)F)cc1)C(NS(=O)(=O)c1cccc2nsnc12)c1ccccc1 (configuration not stated)	56%
Cc1oc(-c2ccccc2)nc1C(=O)O	72%
Cc1cccc(NC(=O)CCN2CCC(C)CC2)c1	91%
CCOc1nc(Nc2ccccc2)nc(OCC)n1	115%
O=C(Cn1c(=O)c(CNc2ccccc2)cc2cc3c(cc21)OCCO3)Nc1ccccc1Cl	131%

Structure (SMILES)	survival
CC(C)COc1cccc(C(=O)Nc2ccc(-c3nc4ncccc4o3)cc2)c1	65%
Cc1cc2oc(C(=O)Nc3nc(-c4ccccc4)ns3)c(C)c2cc1Cl	45% (active)
CCc1nc(-c2cc(S(=O)(=O)N3CCN(c4ccccc4F)CC3)ccc2OC)no1	42% (active)
CCOc1ccc2oc(=O)cc(CN3CCN(C(=O)c4ccc(OC)c(OC)c4)CC3)c2c1	50%
CCOC(=O)c1ccccc1NC(=O)N(C(C)C)C1CCN(C(C)=O)CC1	73%
Cc1ccc(S(=O)(=O)N2CC=C(c3c(C)n(CC(=O)N4CCCC4)c4ccccc34)CC2)cc1C	72%
O=S(=O)(NC1CCCC1)c1ccc(Br)cc1	93%
Cc1ccccc1CNC(=O)c1cnc2sc(N3CCOCC3)nn2c1=O	68%
CC(C)CN1CCc2nc(N3CCN(C)CC3)ncc2C1	83%
CCOc1ccc(N(C(=O)Cn2nnc3ccccc32)C(C(=O)NCc2ccccc2)c2ccc(OC)cc2)cc1 (configuration not stated)	52%
CC1CCN(c2cc3c(cc2F)c(=O)c(S(=O)(=O)c2cccc(Cl)c2)cn3Cc2ccccc2)CC1	80%
O=C(CSc1nc(-c2ccccc2)nc2c1CCCC2)c1ccc(Cl)cc1	76%
CCC(=O)N1c2ccccc2CC1C(=O)NCc1ccc(OC(C)C)cc1 (configuration not stated)	97%
COc1ccc(Cl)cc1S(=O)(=O)Nc1cccc(-c2ccc(N3CCOCC3)nn2)c1	97%
O=C(Nc1ccc(OC(F)(F)F)cc1)C1CCCN(S(=O)(=O)c2ccc(Br)s2)C1 (configuration not stated)	80%
Cc1cc(C)c(Cn2c3ccccc3c3cnn(CC(=O)NCCc4ccccc4)c(=O)c32)c(C)c1	133%
Cc1cccc(NC(=O)CCNS(=O)(=O)c2cccc3nonc23)c1	44% (active)
CCN(CC)S(=O)(=O)c1ccc2c(c1)c(=O)c(C(=O)NCc1ccccc1OC)cn2C	71%
Cc1ccc2nc(-c3cccs3)c(Nc3c(C)cccc3C)n2c1	35% (active)
CCOc1ccc(-c2c(C)nn3c(C)c(C(=O)NCCc4ccccc4)cnc23)cc1OCC	54%
CCOC(=O)C1CCN(S(=O)(=O)c2cc3c4c(c2)CC(=O)N4CCC3)CC1	83%
CCOC(=O)c1ccc(NC(=O)c2ccc(-c3cccc(Cl)c3C)o2)cc1	37% (active)
CCC1Oc2ccc(C)cc2N(CC(=O)N(Cc2ccc3c(c2)OCO3)CC2CCCO2)C1=O (configuration not stated)	96%
